Measured values taken from PubChem BioAssay AID1159580 (chemical genetic matrix, 2015).
Out of some 5,500 compounds screened, about 2,000 (36%) were called active. Inconclusive results (about 18%) are left out. Rule as the data show it: active = normalized growth mostly below about 0.91 (no sharp cut-off); inconclusive = no clear call, values can overlap the other calls; inactive = mostly above about 0.92. The list shows a part of the results.

Assay: chemical genetic growth profiling, strain panel (AID 1159580);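 also: tested at 20 µM; growth read once vehicle control cultures reached saturation at 30 °C; 1 = growth at the plate median or of vehicle wells; lower values mean less growth of the strain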
Settings: growth OD

Measured: normalized growth

O=C(Cn1ccnc1[N+](=O)[O-])NCCO
inactive: S. cerevisiae deletion strains, locus YJR075W, strain HOC1, hits give low values 1 | S. cerevisiae deletion strains, locus YKL009W, strain mrt4, hits give low values 1.03 | S. cerevisiae deletion strains, locus YKL068W, hits give low values 1.02 | S. cerevisiae deletion strains, locus YKL085W, strain MDH1 (second series), hits give low values 1.03 | S. cerevisiae deletion strains, locus YKL085W, strain MDH1, hits give low values 1.03 | S. cerevisiae deletion strains, locus YKL160W, strain elf1, hits give low values 1.02 | S. cerevisiae deletion strains, locus YKL190W, strain CNB1, hits give low values 1.01 | S. cerevisiae deletion strains, locus YKR001C, strain vps1, hits give low values 1.01 | S. cerevisiae deletion strains, locus YKR026C, strain gcn3, hits give low values 1.01 | S. cerevisiae deletion strains, locus YKR091W, strain srl3, hits give low values 1.01 | S. cerevisiae deletion strains, locus YLL001W, strain dnm1, hits give low values 1.01 | S. cerevisiae deletion strains, locus YLL026W, hits give low values 1.01 | S. cerevisiae deletion strains, locus YLL041C, strain sdh2, hits give low values 1.01 | S. cerevisiae deletion strains, locus YLR027C, strain aat2, hits give low values 1.01 | S. cerevisiae deletion strains, locus YLR039C, strain RIC1, hits give low values 1.08 | S. cerevisiae deletion strains, locus YLR058C, strain SHM2, hits give low values 1.01 | S. cerevisiae deletion strains, locus YLR102C, strain apc9, hits give low values 1.01 | S. cerevisiae deletion strains, locus YLR113W, strain HOG1, hits give low values 0.988 | S. cerevisiae deletion strains, locus YLR221C, strain rsa3, hits give low values 1.02 | S. cerevisiae deletion strains, locus YLR258W, strain gsy2, hits give low values 1.02 | S. cerevisiae deletion strains, locus YLR262C, strain YPT6 (second series), hits give low values 1.02 | S. cerevisiae deletion strains, locus YLR262C, strain YPT6, hits give low values 1.07 | S. cerevisiae deletion strains, locus YLR268W, strain sec22, hits give low values 0.981 | S. cerevisiae deletion strains, locus YLR320W, strain mms22, hits give low values 1.03 | S. cerevisiae deletion strains, locus YLR330W, strain CHS5, hits give low values 1 | S. cerevisiae deletion strains, locus YLR342W, strain FKS1 (second series), hits give low values 1.08 | S. cerevisiae deletion strains, locus YLR342W, strain FKS1, hits give low values 1.02 | S. cerevisiae deletion strains, locus YLR357W, strain rsc2, hits give low values 1.01 | S. cerevisiae deletion strains, locus YLR370C, strain arc18, hits give low values 1.02 | S. cerevisiae deletion strains, locus YLR371W, strain rom2, hits give low values 1.01 | S. cerevisiae deletion strains, locus YLR384C, strain iki3, hits give low values 1.03 | S. cerevisiae deletion strains, locus YLR418C, strain cdc73, hits give low values 0.95 | S. cerevisiae deletion strains, locus YML016C, strain PPZ1, hits give low values 1 | S. cerevisiae deletion strains, locus YML032C, strain rad52, hits give low values 1.02 | S. cerevisiae deletion strains, locus YML120C, strain ndi1, hits give low values 1 | S. cerevisiae deletion strains, locus YML124C, strain tub3, hits give low values 1 | S. cerevisiae deletion strains, locus YMR058W, strain fet3, hits give low values 1.01 | S. cerevisiae deletion strains, locus YMR078C, strain ctf18, hits give low values 1.01 | S. cerevisiae deletion strains, locus YMR125W, strain sto1, hits give low values 1.02 | S. cerevisiae deletion strains, locus YMR129W, hits give low values 1.02 | S. cerevisiae deletion strains, locus YMR205C, strain PFK2, hits give low values 1.03 | S. cerevisiae deletion strains, locus YMR223W, strain ubp8, hits give low values 1.02 | S. cerevisiae deletion strains, locus YMR231W, strain pep5, hits give low values 1.02 | S. cerevisiae deletion strains, locus YMR263W, strain SAP30, hits give low values 0.993 | S. cerevisiae deletion strains, locus YMR307W, strain GAS1, hits give low values 1.04 | S. cerevisiae deletion strains, locus YNL067W, strain RPL9B, hits give low values 0.988 | S. cerevisiae deletion strains, locus YNL071W, strain lat1, hits give low values 1 | S. cerevisiae deletion strains, locus YNL128W, strain TEP1, hits give low values 0.991 | S. cerevisiae deletion strains, locus YNL153C, strain GIM3, hits give low values 0.97 | S. cerevisiae deletion strains, locus YNL183C, strain NPR1, hits give low values 0.955 | S. cerevisiae deletion strains, locus YNL209W, strain ssb2, hits give low values 1.02 | S. cerevisiae deletion strains, locus YNL233W, strain BNI4, hits give low values 1 | S. cerevisiae deletion strains, locus YNL248C, strain rpa49, hits give low values 1.01 | S. cerevisiae deletion strains, locus YNL250W, strain rad50, hits give low values 0.99 | S. cerevisiae deletion strains, locus YNL271C, strain bni1, hits give low values 0.999 | S. cerevisiae deletion strains, locus YNL298W, strain CLA4, hits give low values 1.01 | S. cerevisiae deletion strains, locus YNL307C, strain MCK1, hits give low values 1.03 | S. cerevisiae deletion strains, locus YNL322C, strain KRE1 (second series), hits give low values 1.02 | S. cerevisiae deletion strains, locus YNL322C, strain KRE1, hits give low values 1.01 | S. cerevisiae deletion strains, locus YNR049C, strain mso1, hits give low values 1.01 | S. cerevisiae deletion strains, locus YNR052C, strain pop2, hits give low values 1.01 | S. cerevisiae deletion strains, locus YOL006C, strain TOP1, hits give low values 1.06 | S. cerevisiae deletion strains, locus YOL012C, strain htz1 0.906 | S. cerevisiae deletion strains, locus YOL147C, strain pex11, hits give low values 1.01 | S. cerevisiae deletion strains, locus YOR001W, strain rrp6, hits give low values 1.02 | S. cerevisiae deletion strains, locus YOR061W, strain CKA2, hits give low values 1 | S. cerevisiae deletion strains, locus YOR069W, strain VPS5, hits give low values 1.01 | S. cerevisiae deletion strains, locus YOR070C, strain gyp1, hits give low values 1.03 | S. cerevisiae deletion strains, locus YOR080W, strain dia2, hits give low values 1.01 | S. cerevisiae deletion strains, locus YOR083W, strain WHI5, hits give low values 1.02 | S. cerevisiae deletion strains, locus YOR106W, strain vam3, hits give low values 1.02 | S. cerevisiae deletion strains, locus YOR136W, strain idh2, hits give low values 1.01 | S. cerevisiae deletion strains, locus YOR144C, strain elg1, hits give low values 1.01 | S. cerevisiae deletion strains, locus YOR184W, strain ser1, hits give low values 1.05 | S. cerevisiae deletion strains, locus YOR231W, strain MKK1, hits give low values 0.986 | S. cerevisiae deletion strains, locus YOR265W, strain rbl2, hits give low values 1.03 | S. cerevisiae deletion strains, locus YOR270C, strain vph1, hits give low values 1.03 | S. cerevisiae deletion strains, locus YOR290C, strain snf2, hits give low values 1.01 | S. cerevisiae deletion strains, locus YOR316C, strain cot1, hits give low values 1 | S. cerevisiae deletion strains, locus YPL051W, strain arl3, hits give low values 1.02 | S. cerevisiae deletion strains, locus YPL055C, strain LGE1, hits give low values 0.955 | S. cerevisiae deletion strains, locus YPL078C, strain atp4, hits give low values 1.01 | S. cerevisiae deletion strains, locus YPL106C, strain sse1, hits give low values 1.02 | S. cerevisiae deletion strains, locus YPL240C, strain hsp82, hits give low values 1.01 | S. cerevisiae deletion strains, locus YPL241C, strain CIN2, hits give low values 1.01 | S. cerevisiae deletion strains, locus YPL256C, strain CLN2, hits give low values 0.977 | S. cerevisiae deletion strains, locus YPR119W, strain clb2, hits give low values 1.01 | S. cerevisiae deletion strains, locus YPR141C, strain kar3, hits give low values 1.01 | S. cerevisiae deletion strains, locus YPR163C, strain tif3, hits give low values 1.01 | S. cerevisiae deletion strains, locus YPR167C, strain met16, hits give low values 1.02 | S. cerevisiae deletion strains, strain wtn01, hits give low values 1 | S. cerevisiae strains, strain wild type, hits give low values 1.01
